The results in this text go back to PubChem BioAssay (NCATS).

Non-standard residues stand in square brackets, D forms with d. Residues, ends and D or L forms follow the SMILES beside them. *: point of attachment. Sta = CC(C)C[C@H](N)[C@@H](O)CC(=O)O; Isovaleryl = CC(C)CC(=O)*

The nature of this assay: qHTS drug screen for cell cycle checkpoint inhibitors in PARPi-resistant BRCA-mutant ovarian cancer cell lines. (AID 1963452). Particulars: PEO1/OlaR viability, CellTiter-Glo luminescence, 96 h; measured here: PEO4 Z-AUC; stronger effect = lower value. In a few lines: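 PEO1, PEO4 and PEO1/OlaR ovarian cancer cells, 600 per well, exposed 96 h at 37C to a dilution series. Viability read by CellTiter-Glo luminescence, normalized to DMSO and empty wells; activity summarized as Z-AUC.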
On the technique in general: In qHTS, concentration-response curves come from the screen itself.
For the compound `Cc1cc(Cl)ccc1OCCCC(=O)NO`, the Z-AUC stood at 0.182. The figure for `O=c1c(O)c(-c2cc(O)c(O)c(O)c2)oc2cc(O)cc(O)c12` is 1.17; for `Cc1ccc(C)c(OCCCC(C)(C)C(=O)O)c1` it is 1.5. In the case of `CN(C)C(=O)COC(=O)Cc1ccc(OC(=O)c2ccc(N=C(N)N)cc2)cc1`, the Z-AUC is -0.684. As for `Nc1nc(N)c(N=O)c(OCC2CCCCC2)n1`, the Z-AUC was found to be 0.22. On to `Oc1ccc2ccccc2c1SSc1c(O)ccc2ccccc12`, for which the Z-AUC is 0.501.

With `Clc1ccc2c(N3CCN(CCCN4CCN(c5ccnc6cc(Cl)ccc56)CC4)CC3)ccnc2c1`, the Z-AUC amounted to 0.795. Consider `Oc1ccc(OCc2ccccc2)cc1`, for which the Z-AUC came out at 0.0323. The figure for `Nc1ncn([C@H]2C[C@H](O)[C@@H](CO)O2)c(=O)n1` is -0.207; for `O=C1c2c(O)cc(O)cc2OC(c2ccc(O)c(O)c2)C1O` (stereo unspecified) it is -0.326. With `O=C(NCCO[N+](=O)[O-])c1cccnc1`, the Z-AUC is -0.272. Consider `Nc1cc(C(Cl)=C(Cl)Cl)c(S(N)(=O)=O)cc1S(N)(=O)=O`, for which the Z-AUC was determined as 1.34. The figure for `CC(=O)O[C@H]1C(=O)[C@@]2(C)C([C@H](OC(=O)c3ccccc3)[C@]3(O)C[C@H](OC(=O)[C@H](O)[C@@H](NC(=O)c4ccccc4)c4ccccc4)C(C)=C1C3(C)C)[C@]1(OC(C)=O)CO[C@@H]1C[C@@H]2O` (stereo partly specified) is -3.15; for `Cc1cc(=O)oc2cc(O)ccc12` it is 0.848. The figure for `CC(=O)Nc1ccc(O)cc1` is 0.415; for `COc1c2occc2cc2ccc(=O)oc12` it is 1.02. Consider `CCCCC(CC)COC(=O)C(C#N)=C(c1ccccc1)c1ccccc1` (stereo unspecified), for which the Z-AUC stood at 0.0622. For `CC[C@]1(O)C[C@H]2CN(CCc3c([nH]c4ccccc34)[C@@](C(=O)OC)(c3cc4c(cc3OC)N(C=O)[C@H]3[C@@](O)(C(=O)OC)[C@H](OC(C)=O)[C@]5(CC)C=CCN6CC[C@]43[C@@H]65)C2)C1`, the Z-AUC is -1.16.

As for `O=c1oc2cc(O)ccc2s1`, the Z-AUC came out at 1.28.

As for `CCCS(=O)c1ccc2nc(NC(=O)OC)[nH]c2c1` (stereo unspecified), the Z-AUC turned out to be 0.468. For `CC(C)C[C@H](NC(=O)[C@H](Cc1ccccc1)NC(=O)c1cnccn1)B(O)O`, the Z-AUC was -2.39. As for `CC(C)[C@H](N)C(=O)OCCOCn1cnc2c(=O)[nH]c(N)nc21`, the figure is 0.722; as for `COc1cc2c(N3CCN(C(=O)Nc4ccc(OC(C)C)cc4)CC3)ncnc2cc1OCCCN1CCCCC1`, 1.1. In the case of `Oc1ccc(-c2nc(-c3ccc(F)cc3)c(-c3ccncc3)[nH]2)cc1`, the Z-AUC turned out to be 0.0892.

As for `CC(C)CC(=O)N[C@H](C(=O)N[C@H](C(=O)N[C@@H](CC(C)C)[C@@H](O)CC(=O)N[C@@H](C)C(=O)N[C@@H](CC(C)C)[C@@H](O)CC(=O)O)C(C)C)C(C)C` (Isovaleryl-VV[Sta]A[Sta]-OH), the Z-AUC came out at 0.507. As to `Cc1ccc(Nc2nccc(N(C)c3ccc4c(C)n(C)nc4c3)n2)cc1S(N)(=O)=O`, the Z-AUC is 0.955. As to `C[C@H](Cc1ccc(O)c(O)c1)[C@@H](C)Cc1ccc(O)c(O)c1`, the Z-AUC was 0.729. `CCCc1cc(=O)[nH]c(=S)[nH]1`: the Z-AUC is 0.119. Regarding `COc1cc(OC)c(C(=O)CCCN2CCCC2)c(OC)c1`, the Z-AUC was 0.794. In the case of `Nc1ccc(S(N)(=O)=O)cc1`, the Z-AUC came to 0.56. On to `O=C1CCc2ccc(OCCCCN3CCN(c4cccc(Cl)c4Cl)CC3)cc2N1`, for which the Z-AUC is -1.21.
